Experimental data taken from PubChem BioAssay (NCATS).
Results filed as inconclusive are left out. Entries that show only a call come without a potency. Activity calls are given as the source filed them. The call rests on the fitted dose curve; in most records, active means well fitted cell-killing curve with a large enough effect; inconclusive means small, poorly fitted or top-dose-only effect, or effect the other way; inactive means no such curve, though single readings can be large or run the other way.

assay: Cell Viability - LYMP2-004 (AID 966); conditions: LYMP2-004 lymphoblastoid cell viability, qHTS; series mostly up to 92.2 µM; further: nearly all actives have a fitted effect of over 65% in size
Summary of the method: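 AC50 values come from Hill modelling of concentration-dependent loss of intracellular ATP, measured by CellTiter-Glo luminescence. Human LYMP2-004 lymphoblastoid cells (2500/well) were exposed to compound for 24 h at 37 C.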
Potency means the concentration at half of the fitted maximal effect.

Question: With CC(=O)Nc1ccc(C)cc1 as the compound, how does the Potency read?
Answer: inactive

Question: With O=C1OC(=O)c2c(Br)c(Br)c(Br)c(Br)c21 as the compound, how does the Potency read?
Answer: inactive

Question: For O=C(O)CNC(=O)c1ccc([N+](=O)[O-])cc1, which Potency is on record?
Answer: inactive

Question: With Cc1cccc(C(=O)O)c1 as the compound, how does the Potency read?
Answer: inactive

Question: With O=Cc1c(Cl)cccc1Cl as the compound, how does the Potency read?
Answer: inactive

Question: With CCCCCCC=O as the compound, how does the Potency read?
Answer: inactive

Question: For CCCCC(CC)COCC1CO1 (stereo not drawn), which Potency is on record?
Answer: inactive

Question: For COc1ccc(N)c(C)c1, which Potency is on record?
Answer: inactive

Question: For CCC(C)(C)C(=O)O, which Potency is on record?
Answer: inactive

Question: For CC(C)(O)CCC(C)(C)O, which Potency is on record?
Answer: inactive

Question: With O=Nc1ccc(NO)cc1 as the compound, how does the Potency read?
Answer: 50.1 µM (active)

Question: For C=C(C)C1CC=C(C)C(OC(C)=O)C1 (stereo not drawn), which Potency is on record?
Answer: inactive

Question: Which Potency does the source give for CSCCC=O here?
Answer: inactive

Question: With CCCCC(C=O)CC (stereo not drawn) as the compound, how does the Potency read?
Answer: inactive

Question: Which Potency does the source give for CCOCC(=O)O here?
Answer: inactive

Question: With CC1=C(/C=C/C(C)=C/C=C/C(C)=C\C=O)C(C)(C)CCC1 as the compound, how does the Potency read?
Answer: 31.6 µM (active)

Question: For [O-]/[N+](=N\O)c1ccccc1, which Potency is on record?
Answer: inactive

Question: Which Potency does the source give for Cc1ccc2oc(=O)ccc2c1 here?
Answer: inactive

Question: For O=[N+]([O-])c1ccc2nc[nH]c2c1, which Potency is on record?
Answer: inactive

Question: Which Potency does the source give for CC(C)N=C=NC(C)C here?
Answer: inactive

Question: With Cc1cccc2ccccc12 as the compound, how does the Potency read?
Answer: inactive

Question: Which Potency does the source give for CC(C)N(C)C here?
Answer: inactive

Question: For Clc1ccccn1, which Potency is on record?
Answer: inactive
